Screening results from PubChem.
GLP1R ag: qHTS of GLP-1 Receptor Agonists | Glucagon-like peptide 1 receptor (Homo sapiens), P43220 | HEK293 GLP-1R CRE-luciferase, luminescence, 4-6 h; cells express a hypersensitive GLP-1R form | Potency, µM (top dose mostly 45.6 µM), for inactives: top-dose activation, hits mostly activators | 0.007% of 380,000 active | AID 624172, 2012; note: % of control where 0% means no effect
Target sequence (P43220 whole entry, looked up): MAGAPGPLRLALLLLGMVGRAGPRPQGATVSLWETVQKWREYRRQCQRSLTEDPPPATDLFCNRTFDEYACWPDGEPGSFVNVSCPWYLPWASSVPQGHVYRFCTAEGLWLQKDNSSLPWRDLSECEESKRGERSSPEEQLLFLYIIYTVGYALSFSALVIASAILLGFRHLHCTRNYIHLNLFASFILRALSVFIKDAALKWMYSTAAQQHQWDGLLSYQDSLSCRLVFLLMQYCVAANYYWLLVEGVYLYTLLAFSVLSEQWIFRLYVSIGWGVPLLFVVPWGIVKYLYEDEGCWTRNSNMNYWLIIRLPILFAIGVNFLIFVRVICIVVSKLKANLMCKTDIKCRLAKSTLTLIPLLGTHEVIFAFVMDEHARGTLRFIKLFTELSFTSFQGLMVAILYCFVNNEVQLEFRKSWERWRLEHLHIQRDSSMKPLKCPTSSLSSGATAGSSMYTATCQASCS
GLP-1R inv ag: qHTS of GLP-1 Receptor Inverse Agonists (Inhibition Mode). 1.6% of 410,000 active. HEK293 GLP-1R CRE-luciferase, luminescence, 24 h; GLP-1R form is constitutively active. Glucagon-like peptide 1 receptor (Homo sapiens), P43220. Potency, µM (titrated, usually from 38.3 µM), without a hit: at the top dose activity change, negative = inhibition, usual class: inhibitors; note: % is set by controls: 0 for no effect and ±100 for the full control effect; nearly all actives have a fitted effect of over 55% in size
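HEK293 cells stably co-expressing constitutively active GLP-1R and a cAMP-responsive luciferase reporter were seeded in DMEM with 10% Nu serum, given compounds after 12 h, and incubated 24 h at 37 deg C. Luminescence was then read.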
ATXN2 expr inh: Primary qHTS for Inhibitors of ATXN expression; HEK-293 ATXN2-luciferase reporter, luminescence, 24 h; Potency, µM (doses to about 57 µM), for inactives: at the top dose activity change, negative = inhibition, hits mostly inhibitors; 0.72% of 360,000 active; note: % is set by controls: 0 for no effect and ±100 for the full control effect; nearly all actives have a fitted effect of over 55% in size
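ATXN2-luciferase reporter cells (luciferase flanked by upstream and downstream ATXN2 gene portions) were treated 24 h at 37 °C with compounds at up to 57 uM. SteadyGlo luminescence gave expression; GF-AFC fluorescence gave viability.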
ATXN viability: Viability Counterscreen for Primary qHTS for Inhibitors of ATXN expression; Potency, µM (titrated, usually from 56.7 µM), most hits filed as cytotoxic; AID 651635, 2014; 0.49% of 400,000 active; S2 cells (HEK-293 line with an ATXN2-luciferase reporter) viability, CellTiter-Fluor protease fluorescence, 24 h; note: nearly all actives have a fitted effect of over 40% in size
HepG2 viability: qHTS for Inhibitors of TGF-b: Cytotox Counterscreen; HepG2 CAGA-GFP viability, ATP luminescence, 18 h; Potency, µM (highest dose often 46.1 µM), inactives show top-dose activity change, negative = cytotoxicity, usual class: cytotoxic; 0.76% of 410,000 active
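CellTiter-Glo luminescence gave cytotoxicity after 18 hours at 37 degrees C. The cells were HepG2 CAGA-GFP in 1% FBS DMEM, stimulated with 500 pg/mL TGF-beta after compound addition. %Activity was normalised to no-cell wells (complete cell-killing) and DMSO (no toxicity), and curves were fitted and classified.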
TGFb inhibitor: qHTS for Inhibitors of TGF-b. Potency, µM (doses to about 46.1 µM), without a hit: at the highest dose activity, negative = inhibition, actives largely listed as inhibitors. HepG2 CAGA-GFP TGF-b/SMAD3 reporter, GFP fluorescence, 18 h; TGF-beta stimulated, 500 pg/mL final. AID 588855, 2011. 1.2% of 410,000 active; note: % is set by controls: 0 for no effect and ±100 for the full control effect; nearly all actives have a fitted effect of over 65% in size
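Smad-responsive CAGA-GFP expression was quantified in HEPG2 cells exposed to compounds and 500 pg/mL final TGF-beta for 18 h at 37 degrees C; unstimulated wells defined full inhibition.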
Active calls of the source: *; i = inactive; u = inconclusive; x = not tested or not shown; ! = not active in a repeat; [ ] = remark or other dose. Compounds with a hit are over-represented: about 3.7% of the library has one in this group of screens. Calls come from the whole dose curve; as a rule, active = well fitted curve in the direction sought with a large enough effect; inconclusive = small, poorly fitted or top-dose-only effect, or another doubt; inactive = no such curve, though single readings can be large; an effect the other way counts as inactive or inconclusive. Potency is the fitted concentration of half-maximal effect.

SMILES | GLP1R ag | GLP-1R inv ag | ATXN2 expr inh | ATXN viability | HepG2 viability | TGFb inhibitor
COc1ccc(C2c3c(ncn(Cc4ccco4)c3=N)Oc3ccc4ccccc4c32)cc1 (stereo not given) | -4.7% | u | -34.7% | u | 2.7% | -4.8%
Cc1nn(-c2ccccc2)c(C)c1CC(=O)NCC1Cc2cc(F)cc(-c3cccnc3)c2O1 (stereo not given) | x | x | x | i | x | x
O=C(c1ccccc1)c1ccc(OCCCCN2CCCCC2)cc1 | 5.2% | u | -2.4% | i | -9.5% | -0.2%
N#Cc1ccccc1Cn1c(=O)n(CCCC(=O)NCc2ccc3c(c2)OCO3)c(=O)c2sccc21 | x | 1.4% | x | x | -19.3% | -22.0%
O=C(OCCOc1cccc(Cl)c1)c1cc(S(=O)(=O)N2CCCCC2)ccc1N1CCOCC1 | -1.4% | 5.62µM* | -23.3% | i | -32.4% | 6.9%
c1ccc(-c2nc(-c3cccs3)[nH]c2-c2ccccc2)cc1 | -14.3% | 2.3% | -9.6% | u | -9.2% | u
Cc1nc2c(OCc3ccc(C(F)(F)F)cc3)cccn2c1N(C)CC1CC1 | -6.6% | u | 35.5µM* | 22.4µM* | 10µM* | 11.2µM*
C[C@@H](Oc1cc(-n2cnc3ccc(CN4CCN(C)CC4)cc32)sc1C(N)=O)c1ccccc1C(F)(F)F | x | x | 30.6µM* | x | x | x
Cc1cc(N2CCCCC2)nc2ccc(NC(=O)c3cccc(F)c3)cc12 | x | 11.2µM* | u | u | -45.2% | u
O=C(NCc1nc2ccccc2[nH]1)C1=C[C@@H](c2ccc(Br)cc2)C[C@@H](OCCCCO)O1 | 7.8% | -13.9% | 0.0% | x | -37.7% | -15.7%
CCCN(CCC)c1ccc(/C=C/c2ccnc3ccccc23)cc1 | x | x | x | x | 10µM* | 217.3%
CCN(CC)C(=O)C1=C(C)N(Cc2ccc(C(C)(C)C)cc2)C(=O)C(CC(=O)NC(c2ccccc2)c2ccccc2)C1 (stereo not given) | 6.3% | 7.94µM* | u | x | -31.8% | u
O=C(CCc1ccccc1)N1CCc2c([nH]c3ccccc23)C1c1ccc(Cl)cc1 (stereo not given) | x | u | x | x | -31.3% | -14.9%
Cc1ccc2nc(-c3ccc(Cl)cc3)c(Cc3cccc(Cl)c3)n2c1 | 0.5% | u | u | 28.2µM* | x | x
CCC1C/C(=C\c2cccnc2)C(=O)/C(=C/c2cccnc2)C1 (stereo not given) | -42.0% | 3.55µM* | 14.1µM* | x | 10µM* | 3.98µM*
O=C(COc1ccccc1)N/N=C/c1ccc([N+](=O)[O-])o1 | -5.0% | 7.1% | x | u | 11.2µM* | 11.2µM*
O=C(CCSc1ccccc1)OCn1nnc2ccccc2c1=O | 5.2% | -6.6% | 4.7% | i | -6.5% | 3.98µM*
COc1cccc(Cn2c(=O)n(-c3cc(C)cc(C)c3)c(=O)c3oc4ccccc4c32)c1 | x | -29.3% | x | x | -15.5% | u
Cc1ccc(C2c3[nH]c4ccccc4c3CCN2C(=O)CSc2ccccc2)cc1 (stereo not given) | x | u | x | x | -24.7% | -31.7%
COc1ccc(C(=O)/C=C/c2cn(CC(O)CN3CCc4ccccc43)c3ccccc23)cc1OC (stereo not given) | x | 10µM* | u | u | -30.1% | u
COCC1CCCN(Cc2ccc3c(c2)CN(C(=O)c2sc(C)nc2C)CCO3)C1 (stereo not given) | x | x | x | i | x | x
O=C1CC(c2ccco2)Cc2[nH]c(=O)c(C(=O)Nc3ccccc3)cc21 (stereo not given) | x | x | x | x | -11.0% | 5.6%
Cc1c(Cl)cccc1NC(=O)C(=O)NCC(c1cccnc1)N1CCN(c2ccccc2)CC1 (stereo not given) | x | 8.5% | x | x | -14.3% | u
COc1ccc(C2C=C3CNS(=O)(=O)C3CC2OC(=O)c2cccs2)cc1 (stereo not given) | x | x | x | x | -11.4% | u
Cn1cc(CN2CCCCC2CO)c(-c2ccc(Oc3ccccc3)cc2)n1 (stereo not given) | 18.5% | 10µM* | -38.9%[11.3 µM] | i | -19.2% | -3.2%
SMILES | GLP1R ag | GLP-1R inv ag | ATXN2 expr inh | ATXN viability | HepG2 viability | TGFb inhibitor
CC(NC(=O)c1cc(F)ccc1F)c1nnc2n1CCN(Cc1ccccc1O)CC2 (stereo not given) | x | x | x | i | x | x
CC1CCN(c2ccc(-c3nc(C(C)C)no3)cc2[N+](=O)[O-])CC1 | x | -18.4% | 76.2% | i | -36.4% | -1.0%
Cc1c(C(=O)N2c3ccccc3Sc3ccccc32)cccc1[N+](=O)[O-] | 2.4% | 1.78µM* | u | i | -1.0% | 0.0%
CN1CCN(c2ccccc2NC(=O)c2cccc(OCc3ccccc3)c2)CC1 | -0.7% | u | -23.4% | i | -52.3% | 2.4%
O=C(Nc1ccc(Br)cc1)c1ccc(F)c(S(=O)(=O)NC2CCCCCC2)c1 | x | 3.16µM* | x | x | -81.8% | u
COc1ccc(S(=O)(=O)N2CCC(n3c(C(F)(F)F)nc4cccnc43)CC2)cc1OC | x | 28.8% | 0.1% | i | 0.2% | 2.9%
CCOC(=O)C1CCN(C(=O)c2cc3ccc4cccnc4c3[nH]2)CC1 | x | 1.0% | x | x | 1.0% | 0.6%
CCCN(CCC)CC(O)Cn1cc(/C=C/C(=O)c2ccc(OCC)cc2)c2ccccc21 (stereo not given) | 1.8% | u | u | x | 12.6µM* | u
CCOC(=O)[C@]12CCC=C1N(Cc1ccc(Cl)cc1Cl)C(=O)[C@H](CC(=O)NCc1cccc(C(F)(F)F)c1)C2 | -0.7% | 11.2µM* | -36.7% | u | x | x
Cc1nc2cc(NC(=O)[C@@H]3C[C@@H](Sc4ccccn4)CN3Cc3cccc(Cl)c3)ccc2s1 | x | x | x | i | x | x
O=C(C[n+]1csc2ccccc21)c1cccc([N+](=O)[O-])c1 | x | x | x | x | -5.2% | -27.9%
CCN(CC(=O)Nc1ccc(NC(C)=O)cc1)C(=O)/C=C/c1cn(-c2ccccc2)nc1-c1cccs1 | 13.3% | -25.3% | 23.1% | i | -1.2% | 0.0%
COc1ccc2c(c1)c(=O)c(C(=O)c1ccc(C)cc1)cn2Cc1ccccc1F | x | u | u | 25.1µM* | -34.5% | u
OC1(c2ccc(Cl)c(C(F)(F)F)c2)CCN(CCCC(c2ccc(F)cc2)c2ccc(F)cc2)CC1 | -7.4% | x | 15.8µM* | 17.8µM* | x | x
COc1ccc(F)c(CN2CCC3(CCC(CNC(=O)c4cc(C)nn4C)O3)CC2)c1 (stereo not given) | x | x | x | i | x | x
CCC(CC)C(=O)N(C)c1c(C)nc2c(OCc3cc(Cl)cc(Cl)c3)cccn12 | 10.3% | 11.2µM* | -25.1% | i | -92.8% | 12.6µM*
